Measured values from PubChem BioAssay AID588382 (National Center for Advancing Translational Sciences (NCATS), 2011).
Among all 1,300 compounds or so, about 150 (12%) were called active. Inconclusive results (about 30%) are left out. Calls follow the shape of the dose curve; as a rule, active = well fitted cell-killing curve with a large enough effect; inconclusive = small, poorly fitted or top-dose-only effect, or effect the other way; inactive = flat fitted curve, though single readings scatter. Shown is part of a subset that was picked to be rich in actives. A call without a number means that no potency is given here.

experiment: qHTS of small molecules that selectively kill Giardia lamblia: Hit Validation in HepG2 cytotox; conditions: cell viability; Potency: HepG2 cytotoxicity; series mostly up to 38.3 µM;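 also: compound exposure lasted overnight at 37 deg C; nearly all actives have a fitted effect of over 55% in size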
Excerpt: Giardia lamblia is a human pathogen afflicting impoverished nations, and the most common cause of outbreaks of diarrhea in the United States. Giardia has been classified by the CDC as a category B bioterrorism organism. The favored anti giardiasis drugs in the US are metronidazole or tinidazole, compounds that have undesirable side effects. Moreover, increasing resistance to drug regimes and recurrence are a concern. It is thus clear that alternative drug treatments are needed.
In a collaboration between the University of Maryland, College Park and the NIH Chemical Genomics Center, a bioluminescence Giardia viability assay based on the trophozoites' ATP content was developed. This assay is suitable for high throughput screening, and miniaturized the assay for compound screening in 1536-well plates. The goal of the project is to screen the Molecular Libraries Small Molecule Repository (MLSMR) for compounds that selectively kill Giardia trophozoites. This counterscreen looks at the toxicity of the compounds against the human HepG2 cell line.
NIH Chemical Genomics Center [NCGC]
NIH Molecular Libraries Probe Centers Network [MLPCN]
Assay Submitter (PI): Osnat Herzberg, University of Maryland, College Park, MD.
4 uL of HepG2 cells ae dispensed into white 1536-well plates. They are incubated overnight at 37 deg C and then 23 nL of compounds are transferred to the wells with a pintool. Plates are incubated overnight at 37 deg C. 2 uL of ATPLite is added and the plates are incubated for 15 min at room temperature before they are read on the ViewLux for luminiescence.
Potency is read from the fitted curve at half-maximal effect.

Structure (SMILES) | Potency
COC1/C=C/C=C(\C)Cc2cc(O)c(Cl)c(c2)N(C)C(=O)CC(OC(=O)C(C)C)C2(C)OC2C(C)C2CC1(O)NC(=O)O2 (stereo not given) | inactive
C[C@@H]1C[C@@H]([C@H](O)CC2CC(=O)NC(=O)C2)C(=O)[C@@H](C)C1 | inactive
Fc1ccc(C2NCCc3[nH]cnc32)cc1 (stereo not given) | inactive
c1ccc2c(c1)[I+]c1ccccc1-2 | 82.6 nM (active)
CC1CN(c2ccc([N+](=O)[O-])c3cccnc23)CC(C)N1 (stereo not given) | inactive
O=[N+]([O-])c1ccc(O)c([N+](=O)[O-])c1 | inactive
CC(C)c1ccc(N=Nc2c(O)[nH]c(=O)[nH]c2=O)cc1 | inactive
CC(C)(O)C1C2OC(=O)C1C1(O)CC3OC34C(=O)OC2C14C (stereo not given) | inactive
O=c1c2ccccc2nc(/C=C/c2ccc(O)cc2)n1-c1cccc(O)c1 | inactive
CNC(=O)Oc1cccc(-c2cn3cc(Cl)ccc3n2)c1 | 1850 nM (active)
Cc1ccc(C(c2nnnn2Cc2ccccc2)N2CC=C(c3ccc(F)cc3)CC2)cc1 (stereo not given) | inactive
O=[N+]([O-])c1ccc(-c2ccccc2)c([As](=O)(O)O)c1 | inactive
CN1CCN(c2ccc([N+](=O)[O-])c3cccnc23)CC1 | inactive
NC(=O)c1cc(N2CC2)c([N+](=O)[O-])cc1[N+](=O)[O-] | inactive
CC1CC(C)CC(C)C(O)C(C#N)=CC=CCC(C2CCCC2C(=O)O)OC(=O)CC(O)C(C)C1 (stereo not given) | 2330 nM (active)
Cc1nc2c(=O)n(C)c(=O)nc-2n(C)n1 | 656 nM (active)
CN(C)C(=O)Oc1ccc(Br)c2ccccc12 | inactive
C[C@H]1C[C@@H](C)C(=O)[C@@H]([C@H](O)CC2CC(=O)NC(=O)C2)C1 | inactive

Structure (SMILES) | Potency
CCCCn1c(=O)c(C(=O)NCc2ccccc2OC)c(O)c2ccccc21 | inactive
O=[N+]([O-])c1cc([As](=O)(O)O)ccc1O | inactive
COC(=O)c1nc(-c2ccc3c(n2)C(=O)C(N)=C(OC)C3=O)c(N)c(-c2ccc(OC)c(OC)c2O)c1C | 1040 nM (active)
COC(COC(N)=O)C1=C(N2CC2)C(=O)C(C)=C(N2CC2)C1=O (stereo not given) | 185 nM (active)
CCOC(=O)C1CCCN(c2ccc([N+](=O)[O-])c3nonc23)C1 (stereo not given) | inactive
CCOc1ccc(-n2c(-c3cccs3)nc3ccccc3c2=O)cc1 | inactive
C=CC1CN2CCC1CC2[C@@H](OC(=O)c1ccc(OC)cc1)c1ccnc2ccccc12 (stereo not given in full) | inactive
Cc1nc2ccccc2c(=O)n1-c1cc([N+](=O)[O-])cc([N+](=O)[O-])c1 | inactive
[Hg+][c]1ccccc1 | 1850 nM (active)
CC1=C(N2CC2)C(=O)C(CO)=C(N2CC2)C1=O | 65.6 nM (active)
c1ccc2c(c1)[IH]c1ccccc1-2 | 92.7 nM (active)
C[N+]12CCC(CC1)C(=C(c1ccccc1)c1ccccc1)C2 | inactive
CN(c1ccccc1)c1ccc([N+](=O)[O-])c2nonc12 | inactive
Cc1cc([N+](=O)[O-])c2ccccc2[n+]1[O-] | 1170 nM (active)
O=c1c2ccccc2nc(/C=C/c2ccc([N+](=O)[O-])o2)n1-c1ccc(O)cc1 | 3690 nM (active)
CCn1nc(/C=C/c2ccccc2)nc2c(=O)n(C)c(=O)nc1-2 | 6560 nM (active)
NN=C(N)N | inactive
